Our source for the growth values is PubChem BioAssay (NCI).

This is part of a sample that, as a whole, favours compounds with a hit. Of some 83,000 tested, about 20% had one in any assay.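 48-hour exposure, single concentration, 96-well plates; percent growth endpoint where 0 means no net growth. Active: below 10.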 Activity calls are given as the source filed them.

The subject of the assay is EKVX NSCLC. Kind of assay: NCI-60 one-dose screen, 48 h (100 = growth as untreated, 0 = no growth, -100 = all killed). Particulars: 10 µM unless noted.
Turning to `CCN(CC)CCOc1ccc(-c2c(-c3ccccc3)c(=O)oc3ccccc23)cc1`, the growth was 94.6% (inactive).
For `COc1ccc2c(O)c(/C=C3\N=Nc4ccccc43)oc2c1C[C@@H]1CCNC[C@H]1F`, the growth is 64.5% (inactive).
Take `COc1cc(OC)cc(C2=C3CC[C@@H]4[C@H](CC[C@]5(C)C(=O)CC[C@@H]45)C3=CC3C(O)c4cccnc4N4C(=O)COC234)c1` (some centres not stated): the growth was 101% (inactive).
As for `CC(=O)N1N=C(c2ccc(Nc3nc(Nc4ccc(Cl)cc4)nc(Nc4ccc(Cl)cc4)n3)cc2)CC1c1ccco1` (configuration not stated), the growth is 97% (inactive).
As for `CCS/C(Nc1ccccc1)=C(\C#N)C(=O)N/N=C/c1ccc(Cl)cc1Cl`, the growth was 47.4% (inactive).
Regarding `CCOC(=O)C(=Cc1cccc(Cl)c1)C(=O)OCC`, the growth is 78.7% (inactive).
Consider `CN[C@]12CC3(C=CC(=O)C=C3)O[C@@]1(Cc1ccc(OC)cc1)N(C)C(=O)N2`, for which the growth is 96% (inactive).
